# Columns and labels:
# Test in all cases: PBM; 200 nM protein, PBS
# Details in all cases: dsDNA, one strand shown
# [1] = target: HOXB9 (Homo sapiens, UniProt P17482 171-250, T197M)
# [2] = target: HOXC9 (Homo sapiens, UniProt P31274 178-260, K195R)
# [3] = target: HOXC10 (Homo sapiens, UniProt Q9NYD6 254-340)
# [4] = target: HOXB9 (Homo sapiens, UniProt P17482 171-250)
# [5] = target: HOXC9 (Homo sapiens, UniProt P31274 178-260)
# [6] = target: HOXD13 (Homo sapiens, UniProt P35453 263-343, T313R)
# Sequence of HOXD13 (Homo sapiens, UniProt P35453 263-343, T313R) (P35453 263-343 T313R): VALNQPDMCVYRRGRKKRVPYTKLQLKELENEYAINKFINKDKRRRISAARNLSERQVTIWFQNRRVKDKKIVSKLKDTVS
# [7] = target: HOXC9 (Homo sapiens, UniProt P31274 178-260, R193K)
# Sequence of HOXC9 (Homo sapiens, UniProt P31274 178-260, R193K) (P31274 178-260 R193K): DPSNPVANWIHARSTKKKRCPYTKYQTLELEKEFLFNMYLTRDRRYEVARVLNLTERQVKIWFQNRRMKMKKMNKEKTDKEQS
# [8] = target: HOXD13 (Homo sapiens, UniProt P35453 263-343)
# Sequence of HOXD13 (Homo sapiens, UniProt P35453 263-343) (P35453 263-343): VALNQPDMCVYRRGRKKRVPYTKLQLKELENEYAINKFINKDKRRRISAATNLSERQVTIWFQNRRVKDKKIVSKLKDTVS
# [9] = target: HOXC10 (Homo sapiens, UniProt Q9NYD6 254-340, K271E)
# Sequence of HOXC10 (Homo sapiens, UniProt Q9NYD6 254-340, K271E) (Q9NYD6 254-340 K271E): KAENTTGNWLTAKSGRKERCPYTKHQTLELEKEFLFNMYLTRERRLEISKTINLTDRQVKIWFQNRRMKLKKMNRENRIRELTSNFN
# [10] = target: HOXD13 (Homo sapiens, UniProt P35453 263-343, T313A)
# Sequence of HOXD13 (Homo sapiens, UniProt P35453 263-343, T313A) (P35453 263-343 T313A): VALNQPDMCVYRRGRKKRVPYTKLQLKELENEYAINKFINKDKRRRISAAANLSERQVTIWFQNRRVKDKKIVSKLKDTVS
# [11] = target: HOXB9 (Homo sapiens, UniProt P17482 171-250, R186Q)
# Sequence of HOXB9 (Homo sapiens, UniProt P17482 171-250, R186Q) (P17482 171-250 R186Q): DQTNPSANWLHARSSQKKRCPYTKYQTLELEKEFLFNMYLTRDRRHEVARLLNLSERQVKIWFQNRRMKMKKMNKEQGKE
# [12] = target: HOXC9 (Homo sapiens, UniProt P31274 178-260, R222W)
# Sequence of HOXC9 (Homo sapiens, UniProt P31274 178-260, R222W) (P31274 178-260 R222W): as the sequence (P31274 178-260 R193K) above, with K16R, R45W counted along it
# [13] = target: MSX2 (Homo sapiens, UniProt P35548 130-214, R199I)
# Sequence of MSX2 (Homo sapiens, UniProt P35548 130-214, R199I) (P35548 130-214 R199I): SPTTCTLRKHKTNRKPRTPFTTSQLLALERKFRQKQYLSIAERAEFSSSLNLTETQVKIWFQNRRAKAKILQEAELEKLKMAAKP
# [14] = target: MSX2 (Homo sapiens, UniProt P35548 130-214)
# Sequence of MSX2 (Homo sapiens, UniProt P35548 130-214) (P35548 130-214): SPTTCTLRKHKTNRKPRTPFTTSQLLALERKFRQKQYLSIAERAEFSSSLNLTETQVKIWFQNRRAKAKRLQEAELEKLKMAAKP
# [15] = target: PROP1 (Homo sapiens, UniProt O75360 56-141)
# Sequence of PROP1 (Homo sapiens, UniProt O75360 56-141) (O75360 56-141): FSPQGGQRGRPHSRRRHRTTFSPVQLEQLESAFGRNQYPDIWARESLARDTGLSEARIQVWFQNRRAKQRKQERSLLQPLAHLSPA
# [16] = target: PROP1 (Homo sapiens, UniProt O75360 56-141, R99H)
# Sequence of PROP1 (Homo sapiens, UniProt O75360 56-141, R99H) (O75360 56-141 R99H): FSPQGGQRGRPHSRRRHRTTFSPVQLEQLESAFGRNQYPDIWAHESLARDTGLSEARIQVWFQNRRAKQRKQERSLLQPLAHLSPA
# [17] = target: PROP1 (Homo sapiens, UniProt O75360 56-141, F88S)
# Sequence of PROP1 (Homo sapiens, UniProt O75360 56-141, F88S) (O75360 56-141 F88S): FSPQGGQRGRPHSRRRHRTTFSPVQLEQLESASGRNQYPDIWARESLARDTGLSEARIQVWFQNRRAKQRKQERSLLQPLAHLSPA
# [18] = target: MSX2 (Homo sapiens, UniProt P35548 130-214, F161Y)
# Sequence of MSX2 (Homo sapiens, UniProt P35548 130-214, F161Y) (P35548 130-214 F161Y): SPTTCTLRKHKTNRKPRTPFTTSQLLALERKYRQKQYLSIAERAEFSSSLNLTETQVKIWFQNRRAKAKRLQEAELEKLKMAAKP
# [19] = target: HOXB6 (Homo sapiens, UniProt P17509 132-218, K202E)
# Sequence of HOXB6 (P17509 132-218 K202E): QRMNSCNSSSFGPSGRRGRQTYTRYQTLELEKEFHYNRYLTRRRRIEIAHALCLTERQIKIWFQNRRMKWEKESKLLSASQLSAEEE
# [20] = target: ALX3 (Homo sapiens, UniProt O95076 139-225, N203Q)
# Sequence of ALX3 (O95076 139-225 N203Q): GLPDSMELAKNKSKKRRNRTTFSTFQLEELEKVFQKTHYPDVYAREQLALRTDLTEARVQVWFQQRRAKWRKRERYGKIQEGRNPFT
# Sequence of HOXC9 (Homo sapiens, UniProt P31274 178-260) (P31274 178-260): as the sequence (P31274 178-260 R193K) above, with K16R counted along it
# Sequence of HOXB9 (Homo sapiens, UniProt P17482 171-250, T197M) (P17482 171-250 T197M): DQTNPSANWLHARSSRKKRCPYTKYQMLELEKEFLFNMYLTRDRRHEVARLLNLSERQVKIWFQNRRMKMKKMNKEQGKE
# Sequence of HOXC10 (Homo sapiens, UniProt Q9NYD6 254-340) (Q9NYD6 254-340): as the sequence (Q9NYD6 254-340 K271E) above, with E18K counted along it
# Sequence of HOXC9 (Homo sapiens, UniProt P31274 178-260, K195R) (P31274 178-260 K195R): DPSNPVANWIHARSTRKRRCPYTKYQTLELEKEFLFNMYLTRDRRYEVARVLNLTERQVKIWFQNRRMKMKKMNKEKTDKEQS
# Sequence of HOXB9 (Homo sapiens, UniProt P17482 171-250) (P17482 171-250): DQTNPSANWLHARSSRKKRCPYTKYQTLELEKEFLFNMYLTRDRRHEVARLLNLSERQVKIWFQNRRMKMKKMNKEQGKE
Sequence,binding signal [1],binding signal [2],binding signal [3],binding signal [4],binding signal [5],binding signal [6],binding signal [7],binding signal [8],binding signal [9],binding signal [10],binding signal [11],binding signal [12],binding signal [13],binding signal [14],binding signal [15],binding signal [16],binding signal [17],binding signal [18],binding signal [19],binding signal [20]
TCGTAAAA,"9.97 upbm affinity estimate (log intensity, higher = more binding, comparable within an allelic series)","13.1 upbm affinity estimate (log intensity, higher = more binding, comparable within an allelic series)","12.8 upbm affinity estimate (log intensity, higher = more binding, comparable within an allelic series)","12.6 upbm affinity estimate (log intensity, higher = more binding, comparable within an allelic series)","13.2 upbm affinity estimate (log intensity, higher = more binding, comparable within an allelic series)","11.1 upbm affinity estimate (log intensity, higher = more binding, comparable within an allelic series)","13 upbm affinity estimate (log intensity, higher = more binding, comparable within an allelic series)","12.3 upbm affinity estimate (log intensity, higher = more binding, comparable within an allelic series)","12.3 upbm affinity estimate (log intensity, higher = more binding, comparable within an allelic series)","12.2 upbm affinity estimate (log intensity, higher = more binding, comparable within an allelic series)","12 upbm affinity estimate (log intensity, higher = more binding, comparable within an allelic series)","11.3 upbm affinity estimate (log intensity, higher = more binding, comparable within an allelic series)",–,–,–,–,–,–,–,–
CCGCCTGC,"8.29 upbm affinity estimate (log intensity, higher = more binding, comparable within an allelic series)","9.62 upbm affinity estimate (log intensity, higher = more binding, comparable within an allelic series)",–,"8.24 upbm affinity estimate (log intensity, higher = more binding, comparable within an allelic series)","9.64 upbm affinity estimate (log intensity, higher = more binding, comparable within an allelic series)",–,"9.49 upbm affinity estimate (log intensity, higher = more binding, comparable within an allelic series)",–,–,–,"8.24 upbm affinity estimate (log intensity, higher = more binding, comparable within an allelic series)","9.72 upbm affinity estimate (log intensity, higher = more binding, comparable within an allelic series)","9.41 upbm affinity estimate (log intensity, higher = more binding, comparable within an allelic series)","9.55 upbm affinity estimate (log intensity, higher = more binding, comparable within an allelic series)","6.72 upbm affinity estimate (log intensity, higher = more binding, comparable within an allelic series)","6.65 upbm affinity estimate (log intensity, higher = more binding, comparable within an allelic series)","6.62 upbm affinity estimate (log intensity, higher = more binding, comparable within an allelic series)","9.55 upbm affinity estimate (log intensity, higher = more binding, comparable within an allelic series)",–,–
CTATAAAA,"9.77 upbm affinity estimate (log intensity, higher = more binding, comparable within an allelic series)","12.8 upbm affinity estimate (log intensity, higher = more binding, comparable within an allelic series)","12.4 upbm affinity estimate (log intensity, higher = more binding, comparable within an allelic series)","12.2 upbm affinity estimate (log intensity, higher = more binding, comparable within an allelic series)","12.9 upbm affinity estimate (log intensity, higher = more binding, comparable within an allelic series)","11.1 upbm affinity estimate (log intensity, higher = more binding, comparable within an allelic series)","12.8 upbm affinity estimate (log intensity, higher = more binding, comparable within an allelic series)","12.4 upbm affinity estimate (log intensity, higher = more binding, comparable within an allelic series)","11.7 upbm affinity estimate (log intensity, higher = more binding, comparable within an allelic series)","12.2 upbm affinity estimate (log intensity, higher = more binding, comparable within an allelic series)","11.9 upbm affinity estimate (log intensity, higher = more binding, comparable within an allelic series)","11.4 upbm affinity estimate (log intensity, higher = more binding, comparable within an allelic series)",–,–,–,–,–,–,–,–
CATAAAAC,"9.89 upbm affinity estimate (log intensity, higher = more binding, comparable within an allelic series)","12.9 upbm affinity estimate (log intensity, higher = more binding, comparable within an allelic series)","12.6 upbm affinity estimate (log intensity, higher = more binding, comparable within an allelic series)","12.4 upbm affinity estimate (log intensity, higher = more binding, comparable within an allelic series)","13.1 upbm affinity estimate (log intensity, higher = more binding, comparable within an allelic series)","10.7 upbm affinity estimate (log intensity, higher = more binding, comparable within an allelic series)","13 upbm affinity estimate (log intensity, higher = more binding, comparable within an allelic series)","12 upbm affinity estimate (log intensity, higher = more binding, comparable within an allelic series)","11.9 upbm affinity estimate (log intensity, higher = more binding, comparable within an allelic series)","11.7 upbm affinity estimate (log intensity, higher = more binding, comparable within an allelic series)","12.1 upbm affinity estimate (log intensity, higher = more binding, comparable within an allelic series)","11.3 upbm affinity estimate (log intensity, higher = more binding, comparable within an allelic series)",–,–,–,–,–,–,–,–
GCTATAAA,"9.72 upbm affinity estimate (log intensity, higher = more binding, comparable within an allelic series)","12.7 upbm affinity estimate (log intensity, higher = more binding, comparable within an allelic series)","12.2 upbm affinity estimate (log intensity, higher = more binding, comparable within an allelic series)","12 upbm affinity estimate (log intensity, higher = more binding, comparable within an allelic series)","12.8 upbm affinity estimate (log intensity, higher = more binding, comparable within an allelic series)","10.9 upbm affinity estimate (log intensity, higher = more binding, comparable within an allelic series)","12.7 upbm affinity estimate (log intensity, higher = more binding, comparable within an allelic series)","12 upbm affinity estimate (log intensity, higher = more binding, comparable within an allelic series)","11.4 upbm affinity estimate (log intensity, higher = more binding, comparable within an allelic series)","11.7 upbm affinity estimate (log intensity, higher = more binding, comparable within an allelic series)","11.7 upbm affinity estimate (log intensity, higher = more binding, comparable within an allelic series)","11 upbm affinity estimate (log intensity, higher = more binding, comparable within an allelic series)",–,–,–,–,–,–,–,–
ACCATAAA,"9.6 upbm affinity estimate (log intensity, higher = more binding, comparable within an allelic series)","12.5 upbm affinity estimate (log intensity, higher = more binding, comparable within an allelic series)","12.3 upbm affinity estimate (log intensity, higher = more binding, comparable within an allelic series)","11.9 upbm affinity estimate (log intensity, higher = more binding, comparable within an allelic series)","12.8 upbm affinity estimate (log intensity, higher = more binding, comparable within an allelic series)","10.8 upbm affinity estimate (log intensity, higher = more binding, comparable within an allelic series)","12.7 upbm affinity estimate (log intensity, higher = more binding, comparable within an allelic series)","12 upbm affinity estimate (log intensity, higher = more binding, comparable within an allelic series)","11.5 upbm affinity estimate (log intensity, higher = more binding, comparable within an allelic series)","11.7 upbm affinity estimate (log intensity, higher = more binding, comparable within an allelic series)","11.6 upbm affinity estimate (log intensity, higher = more binding, comparable within an allelic series)","10.9 upbm affinity estimate (log intensity, higher = more binding, comparable within an allelic series)",–,–,–,–,–,–,–,–
ATAATAAT,"9.97 upbm affinity estimate (log intensity, higher = more binding, comparable within an allelic series)","12.6 upbm affinity estimate (log intensity, higher = more binding, comparable within an allelic series)",–,–,–,–,–,–,–,–,–,–,–,–,–,–,–,–,"10 upbm affinity estimate (log intensity, higher = more binding, comparable within an allelic series)","8.6 upbm affinity estimate (log intensity, higher = more binding, comparable within an allelic series)"

# From article PMC11006913
